HCV inh: HCV inhibition. Huh7.5.1 HCVcc-Cre infection, luciferase reporter, 44 h. Potency, µM (titrated, usually from 41.8 µM), inactives show at the highest dose activity change, negative = inhibition, usual class: inhibitors. actives 3.4% (n = 340,000). AID 651820; active = well fitted inhibition curve with a large enough effect; inconclusive = small, poorly fitted or top-dose-only effect, or another doubt; inactive = no such curve, though single readings can be large or run the other way; also: potency is read from the fitted curve at half-maximal effect
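HCVcc-Cre virus at an moi near 0.5 was added right after compound to cells cultured 4 h from seeding (1,000 cells/well). Luciferase activity was determined 44 h later, 15 min after substrate addition at RT.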
VACV Venus inh: inhibitors of vaccinia virus (Venus reporter) | Vaccinia virus Venus reporter expression, fluorescence | Potency, µM (doses to about 36.5 µM), without a hit: at the highest dose activity change, negative = inhibition, most hits filed as inhibitors | actives 0.46% (n = 330,000) | AID 720580; calls by dose curve; tested in A549 cells; also: potency is read from the fitted curve at half-maximal effect; nearly all actives have a fitted effect of over 30% in size
FMDV inh: antivirals against foot and mouth disease virus. AID 1159524. actives 1.2% (n = 410,000). FMDV antiviral cell-based qHTS. Potency, µM (top dose mostly 57.9 µM), inactives show at the highest dose activity change, negative = inhibition, hits mostly inhibitors; calls by dose curve; tested in HEK293T cells; also: read-out not given here; potency is read from the fitted curve at half-maximal effect; nearly all actives have a fitted effect of over 45% in size
HCMV antiviral: inhibitors of human cytomegalovirus; activity change, negative = inhibition, % at 57.5 µM; HFF cells, HCMV-luciferase reporter, 72 h; active compounds read low; actives 4.5% (n = 410,000); AID 1259415; in the data active = activity change below about -60%; inconclusive = no clear call, values can overlap the other calls; inactive = above about -39%
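Luciferase read-out from HCMV-luciferase-infected HFFs (MOI 1 PFU/cell) 72 h post infection at 37C; compounds added after 16 h cell attachment; activity normalized between buffer-only basal and Salinomycin (10uM) inhibitor controls.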
VACV mCherry inh: inhibitors of vaccinia virus infection (mCherry reporter signal) | Vaccinia virus mCherry reporter infection, fluorescence | AID 720579 | Potency, µM (highest dose often 36.5 µM), without a hit: top-dose activity change, negative = inhibition, hits mostly inhibitors | actives 0.63% (n = 310,000); calls by dose curve; tested in A549 cells; also: potency is read from the fitted curve at half-maximal effect; nearly all actives have a fitted effect of over 35% in size
Active calls of the source: *; i = inactive; ? = inconclusive; . = no result given. An excerpt weighted towards active compounds, which were near 7.3% of everything screened. % is scaled to controls: 0 for no effect and ±100 for the full control effect.

SMILES	HCV inh	VACV Venus inh	FMDV inh	HCMV antiviral	VACV mCherry inh
O=C(COc1ccc(F)cc1Cl)Nc1nc(-c2ccccn2)cs1	?	.	.	-82*	.
CC(C)(C)C(=O)N1CCN(c2ccc(NC(=O)c3ccc([N+](=O)[O-])o3)cc2)CC1	?	?	-8%	-99*	11µM*
CN(C)CCCSc1ccccc1NC(=O)/C=C\c1ccccc1	.	.	-5%	.	.
CCOc1ccc(C2c3c(-c4cc(C)ccc4O)n[nH]c3C(=O)N2Cc2cccnc2)cc1OCC (configuration not stated)	.	-1%	-18%	-10	-8%
CN(C)c1ccc(CNC(=O)c2ccccc2NC(=O)c2nsc3ccccc23)cc1	.	-24%	-5%	16	-10%
CN(c1ccccc1)S(=O)(=O)c1cccc(NC(=O)c2ccc(Cl)c([N+](=O)[O-])c2)c1	11µM*	-20%	32µM*	-3	i
CS(=O)(=O)c1ccc(Sc2nc3ccccc3s2)c([N+](=O)[O-])c1	?	?	35µM*	.	?
O=C(Cn1cnc2c(nnn2Cc2ccc(Cl)cc2)c1=O)c1ccccc1	5%	11%	-10%	-71*	56%
Cc1ccc(C(=O)N2CCN3C(=O)c4ccccc4C23c2ccc(Cl)cc2)cc1 (configuration not stated)	10µM*	?	-12%	-71*	.
COC(=O)C(=C/C(C)=C/c1cccs1)C(=O)OC	-5%	-14%	28µM*	-26	-17%
CCc1nc2cc(C(=O)NC3CCOC(C)(C)C3)cc(NC(=O)c3ccccc3OC)c2n1C (configuration not stated)	.	-11%	1%	.	-24%
O=C(CSC1=N/C(=C/c2ccco2)C(=O)N1c1ccc(OC(F)F)cc1)NC1CCS(=O)(=O)C1 (configuration not stated)	8%	-5%	-26%	-6	-6%
CN1C(=O)C2(N=c3ccccc3=N2)c2ccccc21	11µM*	5%	5%	.	3%
CO/N=C/c1ccc(N2CCN(C(=O)c3cccc(C(F)(F)F)c3)CC2)c([N+](=O)[O-])c1	?	.	?	-22	.
CCc1c(-c2ccccc2)ncn1Cc1cccc(-c2ccccc2)c1	.	-23%	?	-68*	?
c1ccc2c(C[C@@H]3CNCCN3CC3CCCCC3)cccc2c1	?	?	-17%	-63*	?
COc1ccc(C2CC3(CC(C)(C)NC(SC)=N3)Oc3cc(O)cc(C)c32)cc1 (configuration not stated)	13µM*	-24%	-25%	-76*	?
CC(=O)c1ccc(NC(=O)CC2Nc3cc(C)c(C)cc3NC2=O)cc1 (configuration not stated)	.	2%	-14%	-15	-12%
O=C(CN1C(=O)NC2(CCCCCCC2)C1=O)Nc1ccc(Br)cc1	32µM*	.	?	-20	.
COCCN(C(=O)CCc1ccccc1OC)c1nnc(-c2cccnc2)s1	-16%	.	?	-61*	.
O=C(CN1CCC2(CC1)OCCO2)c1ccc2cc[nH]c2c1	15%	-4%	44%	-66*	i
CC(=O)Oc1c(-c2ccccc2)oc2c(CC=C(C)C)c3c(c(OC(C)=O)c2c1=O)C=CC(C)(C)O3	.	16%	-6%	.	-2%
CCOC(=O)c1ccc(NC(=O)CC2C(=O)N(c3ccccc3)C(=O)N2C2CCCCC2)cc1 (configuration not stated)	.	-1%	0%	7	-7%
COCCCNC(=O)CN1C(=O)COc2ccc(S(=O)(=O)N3CCCC3)cc21	.	0%	13%	-6	3%
CCOCCCN1C(=O)CN(C2CCCCCC2)C(=O)C1c1ccc(OC(C)C)c(OC)c1 (configuration not stated)	.	-8%	-10%	-23	-8%
SMILES	HCV inh	VACV Venus inh	FMDV inh	HCMV antiviral	VACV mCherry inh
CN1CCc2cc3c(cc2C1C1OC(=O)c2c1ccc1c2OCO1)OCO3 (configuration not stated)	.	-11%	2%	.	-16%
Cc1ccc(-c2nc3c4ccccc4n(CC(=O)N4CCN(c5ccccc5F)CC4)c(=O)n3n2)cc1	.	-1%	0%	19	-6%
COc1cccc(N2CCN(CC(=O)Nc3ccccc3C(=O)NCCc3ccccc3)CC2)c1	?	.	7%	42	.
CCN1CCCC1CNC(=O)c1cnn(-c2nccc(-c3ccccc3OC)n2)c1-c1ccco1 (configuration not stated)	.	0%	-6%	.	-14%
O=C(COc1ccccc1)Nc1cccc(-c2nc3cc4ccccc4cc3[nH]2)c1	7.1µM*	.	12%	-12	.
NC(=O)C1=CC2C3C=CC2(O)C(=O)OC3O1 (configuration not stated)	8.9µM*	-14%	?	-97*	-11%
O=C(N[C@H]1CC[C@@]23CCCN2C(=O)CCC[C@H]3[C@H]1Cc1ccccc1)c1cccnc1	.	.	.	-11	.
CCOc1ccc(OCCCC(=O)Nc2cc(Cl)ccc2-n2cncn2)cc1	?	.	?	-72*	.
CCCN(CCC)CC(O)Cn1cc(/C=C/C(=O)c2ccc(C)cc2)c2ccccc21 (configuration not stated)	.	?	0%	-107*	?
O=C(Cc1csc(Nc2nc(=S)[nH]c3ccccc23)n1)N1CCN(c2cccc(Cl)c2)CC1	11µM*	-7%	-22%	83	i
O=C1CSc2ccc(C(=O)N3CCCCC3)cc2N1	.	-9%	-16%	-68*	i
O=C(CSc1ccc(S(=O)(=O)N2CCOCC2)cn1)Nc1ccc(OC(F)F)cc1	6%	.	-35%	-29	.
COc1ccc(N2CCC(CNC(=O)Nc3ccc(OC)cc3OC)C2)cc1 (configuration not stated)	?	10µM*	-17%	-80*	-16%
CC(Sc1nnnn1C)C(=O)Nc1ccccc1-c1ccccc1 (configuration not stated)	5%	-18%	.	?	-19%
COC(=O)c1c(C)[nH]c(C(=O)COc2ccc3ccc(=O)oc3c2)c1C	?	.	-43%	-13	.
O=C(Nc1nnc(SCc2cc(=O)n3cc(Cl)ccc3n2)s1)c1cccc(F)c1	.	-8%	-4%	-13	i
CCOc1ccc(/C=N/NC(=O)c2cc3c(OC)cccc3[nH]2)cc1	-16%	?	-8%	-63*	?
CCOc1ccc(C(=O)Cn2c(=O)n3nc(CCn4nc(C)cc4C)nc3c3cc(OC)c(OC)cc32)cc1	.	?	-7%	7	3.5µM*
COc1ccc(S(=O)(=O)NCCc2csc(-c3cccc(F)c3)n2)cc1OC	.	-11%	28%	4	-21%
O=C(Nc1ccc(N2CCN(C(=O)c3ccccc3)CC2)c(Cl)c1)c1ccc(Br)o1	?	.	-27%	-68*	.
COc1ccc([N+](=O)[O-])cc1NC1CCCCC1	11µM*	.	-28%	-15	.
COc1ccc(NC(=O)c2sc3nc4c(cc3c2N)CN(Cc2ccccc2)CC4)cc1	.	-3%	-7%	3	-7%

Compound activity (PubChem BioAssay)
